Results reported in PubChem BioAssay AID463173 (ICCB-Longwood Screening Facility, Harvard Medical School, 2010).
Out of some 52,000 compounds screened, about 4,300 (8.3%) were called active. Only a selection was taken, and actives are over-represented in it overall. Values without a mark were called inactive. No stated cut-off is given here; in the data, active means survival mostly below about 52% (no sharp cut-off); inactive means mostly above about 56%.

Each molecule was assayed on DeltatarO mutant (assay: growth inhibition of S. aureus wild type versus tarO mutant, primary screen, teichoic acid synthesis inhibitors, RN4220, OD600 (AID 463173)). Conditions: OD600, 18 h, active compounds read low, screened at 18.75 µg/mL (by protocol).

Structure (SMILES) | survival
CCOC(=O)c1ccc(NC(=O)CCc2c(C)nc3c(-c4ccc(F)cc4)c(C)nn3c2C)cc1 | 61%
COc1ccc(-n2c3c(cc(-c4nc(-c5ccc(Cl)cc5)cs4)c2=O)C(=O)CC(C)(C)C3)cc1 | 140%
COc1ccc(-c2onc(C)c2C)cc1S(=O)(=O)NCc1ccco1 | 67%
Cc1cccc(Cn2cccc2CNS(=O)(=O)c2ccccc2F)c1 | -2% (active)
Cc1nn(CCC(=O)NCc2cccc(Br)c2)c(=O)c2nn(-c3ccccc3)c(C)c12 | 92%
CC(=O)c1ccc(N2CCN(C(=O)Nc3cn(CC(C)C)c(=O)c4ccccc34)CC2)cc1 | 80%
COc1ccc(N2CCN(C(=O)c3nn(-c4ccc(C)cc4)c(=O)n(C)c3=O)CC2)cc1 | 71%
CCOc1cc(CNC(=O)c2ccc(Cn3c(=O)c4cccn4c4cccnc43)cc2)ccc1OC | 52% (active)
CCOC(=O)C1CCN(C(=O)c2ccc3c(c2)sc2nc(-c4ccccc4)cn23)CC1 | 54% (active)
COc1ccccc1-c1cc(C(=O)N2CCN(c3ccccc3)CC2)no1 | -15% (active)
COc1ccc(-n2c(-c3ccc(C)cc3)cc3c2CC(C)(C)CC3=O)c(OC)c1 | 101%
Cc1ccc(CSC2=Nc3ccccc3C3=NC(CCC(=O)NCc4cccs4)C(=O)N23)c(C)c1 (centres undefined) | 76%
COC(=O)c1ccc(NC(=O)CSc2ccc(-c3sc(-c4ccccc4)nc3C)nn2)cc1 | 56% (active)
CC1CCN(C(=O)c2cc3c(=O)n(C)c4ccccc4c3s2)CC1 | 88%
CC(C)COc1ccc(C(=O)NCC2OCCc3ccccc32)cc1 (centres undefined) | 51%
CCc1ccc(NC(=O)Cn2ccn(-c3ccc(C)c(C)c3)c(=O)c2=O)cc1 | 104%
CCc1ccc(NC(=O)CCn2c(=O)c3cccn3c3ccccc32)cc1 | 48%
CNC(=O)c1ccc(NC(=O)COc2ccc(-c3nn(C)c(=O)c4ccccc34)cc2)cc1 | 62% (active)
O=C(Nc1ccc(F)cc1Cl)n1ncc2cc(Cl)ccc21 | 13% (active)
CCOC(=O)c1c(C)[nH]c(C)c1S(=O)(=O)N1CCC(C(=O)Nc2ccc(OCC)cc2)CC1 | -1% (active)
COc1ccc(C2Nc3ccccc3-n3c(-c4ccccc4)c4c(=O)n(C)c(=O)n(C)c4c32)cc1 (centres undefined) | 79%
Cc1ccc(CNC(=O)c2cnc(N3CCCCC3)c3ccccc23)cc1 | 80%
Oc1ccccc1-c1nc2cnccn2c1Nc1ccc(Cl)cc1 | 15% (active)
O=C(O)CCN1C(=O)CSC1=O | 72%

Structure (SMILES) | survival
O=C(c1ccccc1)n1nc(-c2ccco2)nc1NCc1ccccc1Cl | 103%
CSc1cccc(NC(=O)N2CCN(S(=O)(=O)c3ccc4c(ccn4C)c3)CC2)c1 | 58%
Cc1ccc(C(=O)c2cn(Cc3ccccc3F)c3cc4c(cc3c2=O)OCCO4)cc1 | 82%
CCC(=O)N1CCc2cc(CNC(=O)c3cccc(N(C)C)c3)ccc21 | 84%
CC1CCN(C(=O)CSc2c3c(nc4ccc(Cl)cc24)CCCC3)CC1 | 0% (active)
Cc1nn2c(-c3ccco3)ccnc2c1-c1ccc(Br)cc1 | 81%
CCOC(=O)c1cnn(-c2cccc(Cl)c2)c1C1CCN(C(=O)OC(C)(C)C)CC1 | 55% (active)
CC1CCN(S(=O)(=O)c2ccc3c(ccn3CC(=O)NCc3ccccc3F)c2)CC1 | 54%
C=C(C)Cn1c(=O)c2c(nc3n2CCN3c2cc(C)cc(C)c2)n(C)c1=O | 81%
Cc1cccc(NS(=O)(=O)c2ccc3c(c2)CCCN3C(=O)C2CCC2)c1C | 107%
CCc1ccc(C2c3c(-c4ccccc4O)n[nH]c3C(=O)N2Cc2cccnc2)cc1 (centres undefined) | 34% (active)
Cc1ccc(-c2csc(NC3OC(=O)c4c#cccc43)n2)cc1 (centres undefined) | 94%
COc1ccc(N2CCN(c3nc(-c4ccccc4F)nc4ccccc34)CC2)cc1 | 88%
Cc1ccc(N2CCN(C(=O)Cn3ncc4c([nH]c5ccc(C)cc54)c3=O)CC2)c(C)c1 | 94%
CCOc1ccc(NS(=O)(=O)c2ccc(C(=O)N(C)C)s2)cc1 | 76%
O=C(Nc1ccc(C(F)(F)F)cc1)c1cc(S(=O)(=O)NC2CCCCCC2)ccc1F | 25% (active)
CCOC(=O)c1cnc2c(C)cc(C)cc2c1NCCN1CCOCC1 | 32% (active)
COc1ccc(C(=O)Nc2ccc3oc(-c4ccc(OC)cc4)nc3c2)cc1 | 60%
O=c1c(S(=O)(=O)c2ccccc2)cn(Cc2ccc(F)cc2)c2cc(N3CCCCC3)c(F)cc12 | 80%
COc1ccc(CCNC(=O)c2ccc3c(c2)CCN3S(C)(=O)=O)cc1 | 82%
COc1cc(NC(=O)CC2C(=O)N(c3cccc(C)c3)C(=O)N2Cc2ccc(F)cc2)cc(OC)c1 (centres undefined) | 94%
COc1cccc(OCCn2c(-c3ccc(Br)cc3)nc3ccccc3c2=O)c1 | 82%
Cc1ccc2c(CNCCc3ccco3)c(C(=O)O)n(Cc3ccc(F)cc3)c2c1 | 59%
N#Cc1ccc(-c2cccs2)nc1SCc1ccc(Br)cc1 | 74%

Structure (SMILES) | survival
COc1ccccc1C(=O)NCCn1cc(SCC(=O)Nc2ccccc2F)c2ccccc21 | 55%
N=c1n(CCO)c2ccccc2n1Cc1ccccc1F | 47% (active)
CC1CCCCN1C(=O)c1cc(-c2ccc(Br)cc2)on1 (centres undefined) | 66%
CC(=O)N1CCCc2cc(S(=O)(=O)N3CCC(C(=O)N(Cc4ccccc4)C(C)C)CC3)ccc21 | 76%
O=C(NC1CCCC1)c1ccc(CSc2nc3cccnc3n2Cc2ccc(F)cc2)cc1 | 63%
Cc1cccc(Cn2cc(S(=O)(=O)c3cccc(Cl)c3)c(=O)c3cc(F)c(N4CCOCC4)cc32)c1 | 85%
COc1ccc2nc(NS(=O)(=O)c3ccc(C)cc3)c(Nc3cc(Cl)ccc3OC)nc2c1 | 22% (active)
O=C(NCc1ccco1)C(Sc1ccccc1)c1ccccc1 (centres undefined) | 101%
COc1ccc(C(=O)N(Cc2ccc(N(C)C)cc2)CC2CCCO2)cc1 (centres undefined) | 63%
CC(C(=O)NC1CC1)N1CCC(N2CCCCC2)CC1 (centres undefined) | 98%
Cc1ccc(C)c(CN2C(=O)c3ccccc3S(=O)c3ccc(C(=O)NCCC4=CCCCC4)cc32)c1 (centres undefined) | 52%
COc1ccc2c(c1)cc1c(=O)n(CC(=O)NCCCOC(C)C)nc(C)n12 | 80%
Cc1ccc(-n2c(SCC(=O)NC(C)(C)C)nc(O)cc2=O)cc1 | 107%
Cc1ccc(NC(=O)C(=O)NCCc2csc3nc(-c4ccccc4C)nn23)cc1Cl | 86%
Cc1nc(-c2ccc(C)c(N3CCN(C(=O)Nc4cccc(Cl)c4C)CC3)c2)no1 | 88%
COc1ccccc1NC(=O)c1ccc(CN2C(=O)C(C)=C(c3ccc(C)c(C)c3)S2(=O)=O)cc1 | 83%
COc1cccc(C2CC(=O)Nc3cc(OC)c(OC)c(OC)c32)c1OC(C)C (centres undefined) | 93%
CCc1ccc(NC(=O)c2cc(=O)c3ccc(C)c(C)c3o2)cc1 | 91%
Cc1nc2sc(C(=O)N(C)c3ccccc3)c(NC(=O)c3ccccc3Cl)c2c(C)c1C | 57%
CCOC(=O)c1cnc2ccc(C)cc2c1Nc1ccc(N(CC)CC)cc1 | -5% (active)
COC(=O)c1ccc(CSc2nc3c([nH]c4ccccc43)c(=O)n2-c2cccc(Cl)c2)o1 | 79%
CCOc1ccccc1NC(=O)c1sc(-n2nc(C)c(CCC(C)C)c2C)nc1C | 69%
Cc1ccccc1NC(=O)CN1CCCC1 | 70%
COc1ccc(-c2noc(COc3ccc(Br)cc3C)n2)cc1OC | 33% (active)

Structure (SMILES) | survival
Cc1ccc2c(=O)cc(C(=O)Nc3ccc(S(=O)(=O)Nc4ncccn4)cc3)oc2c1C | 76%
Cc1cc(Nc2ccc(C)c(Cl)c2)n2nc(-c3ccccc3)nc2n1 | 57%
Cc1ccc(CNC(=O)CCCN2C(=O)COc3ccc(C)cc32)cc1 | 85%
COc1c(Cl)cc(Cl)cc1/C=C(\C#N)c1nc(-c2ccc(Cl)cc2)cs1 | 122%
CCOC(=O)CSc1nnc2n(-c3ccccc3)c(=O)c3c4c(sc3n12)CC(C(C)(C)C)CC4 (centres undefined) | 46% (active)
CSc1ccc(CCNC(=O)c2cc3c(-c4ccccc4F)nn(C)c3s2)cc1 | 55%
COc1ccc(OC)c(NC(=O)c2ccc3c(Cl)c4c(nc3c2)CCCC4)c1 | 82%
CC(C)CCNC(=O)c1cc(-c2ccc(Br)s2)nc2ccccc12 | 81%
CCS(=O)(=O)c1nc(S(=O)(=O)c2ccc(C)cc2)c(NCc2ccccc2Cl)s1 | 81%
CCOC(=O)c1c(NC(=O)c2cc(=O)c3c(C)cc(C)cc3o2)sc2c1CCC2 | 61%
CCN(C(=O)c1nn(-c2ccc(OC)c(Cl)c2)c(=O)c2c1c1ccccc1n2C)c1cccc(C(F)(F)F)c1 | 75%
O=C(CSc1nnc(-c2ccc([N+](=O)[O-])cc2)o1)Nc1ccccc1 | 81%
O=S(=O)(Nc1ccc(O)cc1)c1cccs1 | 83%
COc1cc(C(=O)NCC(c2ccco2)S(=O)(=O)c2cccs2)cc(OC)c1OC (centres undefined) | 91%
COc1ccc(Cn2c(SCc3ccc(C(=O)NC4CCCC4)cc3)nc3cccnc32)cc1 | 69%
CCCOC(=O)CSc1ncnc2sc3c(c12)CCC(C)C3 (centres undefined) | 7% (active)
Cc1ccc(S(=O)(=O)c2cn(Cc3ccccc3)c3cc(N4CCCC4)c(F)cc3c2=O)cc1 | 71%
COc1ccc(C(=O)Nc2nnc(S(=O)(=O)N3CCOCC3)s2)cc1 | 99%
Cc1cccc(CCNC(=O)c2cc3c(s2)-c2c(C)cccc2OC3)c1 | 83%
CCN(C(=O)c1cccs1)c1nnc(-c2cccc(C)c2)s1 | 93%
COC(=O)c1oc2ccc(Cl)cc2c1C | 65%
CCOC(=O)c1c(NC(=O)c2cc(-c3ccc(Br)cc3)on2)sc(C(C)=O)c1C | 88%
